This note sets out measurements from the supplement of paper PMC11732987, “Enantioselective OTUD7B fragment discovery through chemoproteomics screening and high-throughput optimisation” (Communications Chemistry, 2025).

Values without a mark were called inactive.

Sequence of USP14 (P54578 whole entry, the tested form may be a part): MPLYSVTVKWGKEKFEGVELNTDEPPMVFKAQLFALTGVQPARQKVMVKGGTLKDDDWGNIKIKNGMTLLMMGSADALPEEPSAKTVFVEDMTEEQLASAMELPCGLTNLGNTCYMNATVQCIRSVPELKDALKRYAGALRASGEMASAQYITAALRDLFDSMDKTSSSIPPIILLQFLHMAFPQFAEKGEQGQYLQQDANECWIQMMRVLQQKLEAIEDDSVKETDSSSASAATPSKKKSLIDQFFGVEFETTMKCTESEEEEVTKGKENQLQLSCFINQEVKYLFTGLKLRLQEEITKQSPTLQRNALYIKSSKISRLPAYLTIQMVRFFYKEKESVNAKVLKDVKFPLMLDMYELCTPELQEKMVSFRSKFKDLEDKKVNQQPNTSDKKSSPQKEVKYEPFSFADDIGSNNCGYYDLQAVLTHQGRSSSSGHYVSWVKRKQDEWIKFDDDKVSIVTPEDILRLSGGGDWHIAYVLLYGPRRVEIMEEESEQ

This test has as its target USP14 (UniProt P54578). As to the kind of experiment: log2 ratio of Biotin-Ahx-Ub-VS probe labelling (fragment/DMSO); higher = less target engagement (more negative = stronger competition), active = hit call of the paper (q ≤ 0.05, log2 ratio ≤ -1). Particulars: compound concentration: 200 uM; treatment time: 3 h. The method, then: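 Competitive ABPP in HEK293T cell lysate. Lysates were treated with each chloroacetamide fragment at 200 µM for 3 h, then with Biotin-Ahx-Ub-VS (0.5 µM, 1 h), NeutrAvidin-enriched and analysed by diaPASEF LC-MS/MS. Protein LFQ was median-normalised; average log2 ratio is fragment/DMSO from an unpaired t-test (n=3 treated, n=44 DMSO). Hits: q ≤ 0.05, log2 ratio ≤ -1, unique peptides ≥ 2.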
On to `Cl.O=C(CCl)N1CCc2ncncc2C1`, for which the “log2 ratio of Biotin-Ahx-Ub-VS probe labelling” value (from here on “log2 ratio”) was -0.0964. As for `Cl.O=C(CCl)N[C@H]1C[C@@H](n2cccn2)C1`, the figure is -0.208.

Consider `O=C(CCl)N1CCOC2(CCC2)C1`, for which the “log2 ratio” value was 0.0484. As for `O=C(CCl)N1CCc2[nH]c3ccccc3c2C1`, the figure is -1.05 (active).

Take `O=C(CCl)NCCc1ccc2c(c1)OCCO2`: the “log2 ratio” value is -0.579. As for `Cc1cccc2nc(CCNC(=O)CCl)cn12.Cl`, the “log2 ratio” value is -0.259. The same measure for `O=C(CCl)N1CCC(c2noc3cc(F)ccc23)CC1`: -0.337; for `COc1ccc(-c2csc(NC(=O)CCl)n2)cc1`: -0.0511; for `Cc1cccc(C(CNC(=O)CCl)N2CCOCC2)c1.Cl` (stereo not given): 0.0229. As for `O=C(CCl)N1c2ccccc2NC(=O)C12CCCC2`, the figure is -0.661; as for `O=C(CCl)Nc1cc(Cl)ccc1-n1cncn1`, -1.09 (active); as for `O=C(CCl)NC1CCS(=O)(=O)c2ccccc21` (stereo not given), -0.152. As for `Cc1noc(C)c1CNC(=O)CCl`, the figure is -0.561; as for `Cc1ccc(C)c(NC(=O)CCl)c1`, -0.687. For `Cc1ccc(N(C(=O)CCl)C2C=CS(=O)(=O)C2)cc1` (stereo not given), the “log2 ratio” value was -0.0859. In the case of `Cc1cnc2[nH]cc(CCNC(=O)CCl)c2c1`, the “log2 ratio” value is -0.111. For the compound `O=C(CCl)N1CCOC(CCc2ccccc2)C1` (stereo not given), the “log2 ratio” value was -0.562.

On to `CNC(=O)C1(NC(=O)CCl)CCCCC1`, for which the “log2 ratio” value is -0.0905. `CC(NC(=O)CCl)c1noc(Cc2ccccc2)n1` (stereo not given): the “log2 ratio” value is -0.411. The same measure for `O=C(CCl)NCCc1cccc2ccccc12`: 0.0871; for `O=C(CCl)NCC1(c2ccccc2)CC1`: 0.0125. As for `O=C(CCl)NC1(c2ccc3c(c2)OCCO3)CCCC1`, the figure is -0.293; as for `CC1CCc2onc(CNC(=O)CCl)c2C1` (stereo not given), 0.328. As to `O=C(CCl)Nc1cc(Cl)ccc1C(=O)O`, the “log2 ratio” value was 0.0912. As for `Cc1nc(CN2CCN(C(=O)CCl)CC2)cs1`, the figure is -0.431; as for `Cc1ccc(CC(CO)CNC(=O)CCl)cc1` (stereo not given), -0.262. The same measure for `O=C(CCl)NCc1noc(C2CC2)n1`: -0.284. As for `Cc1cc(NC(=O)CCl)n(-c2ccccc2)n1`, the figure is 0.0764. `NC(=O)C1CCCCN1C(=O)CCl` (stereo not given): the “log2 ratio” value is -0.15. The same measure for `N#Cc1ccc(CNC(=O)CCl)cc1`: -0.177; for `CC1Cc2ccccc2N1C(=O)CCl` (stereo not given): -0.771; for `Cc1ncsc1CCNC(=O)CCl`: 0.518. The same measure for `CCC(NC(=O)CCl)c1ccc(Cl)cc1` (stereo not given): -0.332; for `O=C(CCl)N1CCC(O)(Cc2ccc(F)cc2)C1` (stereo not given): 0.271; for `O=C(CCl)Nc1ccc(N2CCCC2=O)cc1`: -0.139. Take `Cc1nc(CN2CCCN(C(=O)CCl)CC2)no1.Cl`: the “log2 ratio” value is 0.0942. For the compound `NS(=O)(=O)c1ccc(Cl)c(NC(=O)CCl)c1`, the “log2 ratio” value is -0.356. With `Cc1cccnc1NC(=O)C1CCN(C(=O)CCl)CC1.Cl`, the “log2 ratio” value was -0.377. The same measure for `NC(=O)C1CCCN(C(=O)CCl)C1` (stereo not given): -0.153; for `Cc1ccc(CN(CCO)C(=O)CCl)cc1`: -0.249.
